APE1 inh = inhibitors of human APE1 endonuclease; Potency, µM (doses to about 65.8 µM), inactives show top-dose activity change, negative = inhibition, actives largely listed as inhibitors; hit rate 0.35% among 350,000; recombinant APE1, TAMRA/BHQ-2 abasic DNA cleavage fluorescence; P27695;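 note: plate controls were vehicle for no effect and reference inhibitor for full effect; nearly all actives have a fitted effect of over 55% in size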
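Substrate: short duplex with […] THF abasic site, 5'-TAMRA and 3'-BHQ-2, 50 nM final. APE1 at 0.75 nM, preincubated 15 min RT with compound. Fluorescence increase from first to third read measured activity.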
BLM helicase inh = inhibitors of human Bloom syndrome helicase BLM. P54132. recombinant BLM DNA unwinding, fluorescence dequenching. Potency, µM (doses to about 56.1 µM), inactives show at the top dose activity change, negative = inhibition, actives largely listed as inhibitors. hit rate 0.2% among 350,000. AID 2528;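 note: plate controls were vehicle for no effect and no enzyme for full effect; nearly all actives have a fitted effect of over 35% in size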
Target sequence (P54132 whole entry, looked up): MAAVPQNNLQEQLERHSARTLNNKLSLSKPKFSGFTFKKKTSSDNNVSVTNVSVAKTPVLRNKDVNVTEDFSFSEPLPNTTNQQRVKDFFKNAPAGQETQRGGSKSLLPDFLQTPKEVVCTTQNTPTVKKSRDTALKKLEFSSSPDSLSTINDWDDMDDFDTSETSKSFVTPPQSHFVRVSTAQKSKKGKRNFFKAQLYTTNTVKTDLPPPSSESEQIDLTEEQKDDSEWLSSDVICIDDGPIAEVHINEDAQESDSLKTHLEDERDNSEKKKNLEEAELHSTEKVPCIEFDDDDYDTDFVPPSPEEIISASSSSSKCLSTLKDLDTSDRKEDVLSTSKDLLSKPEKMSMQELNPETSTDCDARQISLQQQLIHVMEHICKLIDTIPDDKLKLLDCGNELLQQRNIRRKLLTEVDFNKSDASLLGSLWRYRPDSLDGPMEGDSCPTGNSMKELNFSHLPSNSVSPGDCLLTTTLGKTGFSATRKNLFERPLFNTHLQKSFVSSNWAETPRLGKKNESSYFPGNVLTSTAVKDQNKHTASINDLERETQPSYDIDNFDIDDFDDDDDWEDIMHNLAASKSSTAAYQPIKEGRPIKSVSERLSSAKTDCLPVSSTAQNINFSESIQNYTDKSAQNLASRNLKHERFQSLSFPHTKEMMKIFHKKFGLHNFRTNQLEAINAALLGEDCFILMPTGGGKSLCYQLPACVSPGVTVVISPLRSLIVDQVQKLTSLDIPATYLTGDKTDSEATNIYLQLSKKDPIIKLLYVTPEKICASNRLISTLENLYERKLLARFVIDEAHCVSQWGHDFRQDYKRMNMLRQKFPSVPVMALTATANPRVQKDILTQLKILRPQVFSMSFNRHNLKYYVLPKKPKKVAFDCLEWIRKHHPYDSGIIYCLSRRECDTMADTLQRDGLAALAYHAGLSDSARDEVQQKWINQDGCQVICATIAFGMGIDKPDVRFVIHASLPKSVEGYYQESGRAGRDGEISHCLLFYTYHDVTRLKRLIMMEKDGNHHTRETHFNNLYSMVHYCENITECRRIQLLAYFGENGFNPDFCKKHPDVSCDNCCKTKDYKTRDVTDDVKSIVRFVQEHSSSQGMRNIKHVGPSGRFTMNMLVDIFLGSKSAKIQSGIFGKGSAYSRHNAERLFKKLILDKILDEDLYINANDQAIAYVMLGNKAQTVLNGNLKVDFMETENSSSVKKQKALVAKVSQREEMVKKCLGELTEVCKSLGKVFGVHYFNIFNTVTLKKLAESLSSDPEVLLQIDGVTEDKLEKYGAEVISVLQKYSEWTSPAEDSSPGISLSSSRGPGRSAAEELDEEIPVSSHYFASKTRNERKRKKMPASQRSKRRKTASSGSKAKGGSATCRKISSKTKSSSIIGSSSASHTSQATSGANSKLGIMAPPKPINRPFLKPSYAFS
RECQ1 inh = blocks DNA unwinding by human RECQ1; P46063; RECQ1 DNA unwinding, red fluorescence kinetic read; Potency, µM (titrated, usually from 57.3 µM), for the others: at the top dose activity, negative = inhibition, hits mostly inhibitors; hit rate 0.54% among 240,000; AID 2549;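 note: plate controls were vehicle for no effect and no enzyme for full effect; nearly all actives have a fitted effect of over 30% in size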
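50 nM RECQ1T1 preincubated 15 min with compound in Tris pH 8.0 buffer with MgCl2, DTT, Tween-20 and 2.5 ug/ml poly(dI-dC); started with 200 nM TAMRA/BHQ-2 forked duplex and 2 mM ATP. Unwinding read as fluorescence (525/598 nm), two reads 2 h apart.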
GCN5L2 inh = inhibitors of human GCN5L2 histone acetyltransferase; Q92830; GCN5L2 HAT assay, ThioGlo1 CoA-SH fluorescence; Potency, µM (doses to about 58.9 µM), without a hit: top-dose activity change, negative = inhibition, most hits filed as inhibitors; hit rate 0.21% among 390,000; AID 504327
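GCN5L2 (20 nM) in 50mM HEPES pH 7.5, 0.1mM EDTA, 0.01% Tween-20 preincubated 15 min with compounds at room temperature. Reaction started with H3(1-25) 75uM, acetyl-CoA 70uM, ThioGlo1 50uM; CoA-thiol fluorescence (Ex340/Em540) read at 0 and 20 min.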
TDP1 block = inhibitors of human tyrosyl-DNA phosphodiesterase TDP1; Q9NUW8; recombinant TDP1, AlphaScreen DNA substrate cleavage; Potency, µM (top dose mostly 130 µM), inactives show top-dose activity change, negative = inhibition, actives largely listed as inhibitors; hit rate 0.28% among 350,000; note: nearly all actives have a fitted effect of over 40% in size
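Compounds were preincubated with Tdp1 (1 nM final) for 15 min at room temperature before substrate (15 nM final) started a 5 min reaction; beads (10 ug/ml final) were then added for 10 min before AlphaScreen detection.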
KDM4E inh = JMJD2E (human) inhibition | B2RXH2 | JMJD2E catalytic domain, FDH-coupled NADH fluorescence (FDH is formaldehyde dehydrogenase) | Potency, µM (doses to about 57.1 µM), inactives show top-dose activity change, negative = inhibition, usual class: inhibitors | hit rate 1.6% among 230,000 | AID 2147; active = well fitted inhibition curve with a large enough effect, not every such curve was filed as active; inconclusive = small, poorly fitted or top-dose-only effect, or another doubt; inactive = no such curve, though single readings can be large or run the other way;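 note: 0% = wells with enzyme and -100% = buffer wells without enzyme; nearly all actives have a fitted effect of over 50% in size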
* = called active by the depositor; i = inactive; ? = inconclusive; . = no result shown; ! = a repeat was not active; [ ] = dose if it differs, or a comment. Only a selection was taken, and hits are over-represented in it overall. Unless noted, calls come from the whole dose curve; as a rule, active = well fitted curve in the direction sought with a large enough effect; inconclusive = small, poorly fitted or top-dose-only effect, or another doubt; inactive = no such curve, though single readings can be large; an effect the other way counts as inactive or inconclusive. Unless noted, % is set by controls: 0 for no effect and ±100 for the full control effect; potency is the fitted concentration of half-maximal effect.

SMILES	APE1 inh	BLM helicase inh	RECQ1 inh	GCN5L2 inh	TDP1 block	KDM4E inh
CCCCCCN(C(=O)CCCCCN1C(=O)NC(c2ccc(C3CCCCC3)cc2)C(C(=O)OCc2ccccc2)=C1C)C(C(=O)NCCCC)c1ccc(OCC(=O)OC)c(C(=O)OC)c1 (stereo unspecified)	0.45µM*!	-9%	-12%	-22%	-1%	-12%
O=C1CCc2c(ccc3ccccc23)O1	-3%	-8%	-6%	-22%	4%	.
Cc1ccc(C(=O)C(c2ccccc2)N2Cc3ccccc3C2=N)cc1 (stereo unspecified)	-2%	-8%	-9%	-20%	4%	6.3µM*
O=S(=O)(c1ccc2c(c1)OCCO2)N1CCN(S(=O)(=O)c2ccc(F)cc2F)CC1	.	.	.	.	-20%	.
CCN(CC)C1=CC(=O)OC12CCCCC2	18%	4%	7%	20µM*	-10%	-2%
Cc1nnc(N/N=C\c2ccc(-c3cccc(C(=O)O)c3)o2)n1N	?	0%	0%	-10%	50µM*	?
CC(=O)/C(N=Nc1ccc(C(=O)O)cc1[N+](=O)[O-])=C(\C)O	10µM*	4%	i	?	.	-16%
NC(=O)c1cc[n+](CC2=C(C(=O)[O-])N3C(=O)[C@@H](NC(=O)Cc4cccs4)[C@@H]3SC2)cc1	.	-6%[21.4 µM]	-4%[25.9 µM]	-23%[21.4 µM]	16µM*	13%[25.5 µM]
O=C(Nc1ccccc1C(=O)OCc1cc(=O)n2ccsc2n1)c1ccccc1Cl	.	-3%	.	-7%	-4%	.
NC(=O)c1cc[n+](CC2=C(C(=O)O)N3C(=O)C(NC(=O)C(c4ccccc4)S(=O)(=O)[O-])C3SC2)cc1 (stereo unspecified)	-4%	3%	15%	.	?	?
COc1ccc2c(c1)c(C1=C(c3c[nH]c4ccccc34)C(=O)NC1=O)cn2CCCN(C)C	-10%	-13%	-23%	4%	21%	.
N#Cc1nc(-c2ccc(OCc3ccccc3Cl)cc2)oc1NCCCn1ccnc1	-3%	-10%	-1%	-7%	5%	3.2µM*
CC(C)CC(=O)N[C@H](C(=O)N[C@H](C(=O)N[C@@H](CC(C)C)[C@@H](O)CC(=O)N[C@@H](C)C(=O)N[C@@H](CC(C)C)[C@@H](O)CC(=O)O)C(C)C)C(C)C	7%	1%	32µM*!	-25%	?	0%
CCCN1CNc2c(c(=O)[nH]c(=S)n2CCc2cc(C)ccc2C)C1	.	.	.	.	-3%	.
COc1cc(N=C2C(=O)N3c4c(cccc42)C(C)=CC3(C)C)cc(OC)c1	0%	-1%	-8%	-5%	9%	-20%
O=C(COC(=O)c1cccnc1)Nc1ccccc1	7%	-5%	-2%	-5%	-7%[56.1 µM]	4%
Cc1ccc(NS(=O)(=O)c2ccc3c(c2)C(Cl)(Cl)C(=O)N3)cc1C	.	.	.	.	4%	.
O=C(O)c1ccc2c(ccc3nn(-c4ccc(/C=C/c5ccc(-n6nc7ccc8cc(C(=O)O)ccc8c7n6)cc5[S+](=O)([O-])[O-])c([S+](=O)([O-])[O-])c4)nc32)c1	.	.	.	.	2.5µM*	.
Cc1ccc(CN(Cc2cccn2-c2nnc(N3CCCC3=O)s2)C(=O)Nc2ccccc2Cl)cc1	.	-9%	.	-10%	3%	.
CCC(=NCCc1c(C)[nH]c2ccc(OC(F)(F)F)cc12)C1=C(O)CC(c2ccccc2)CC1=O (stereo unspecified)	-1%	-17%	i	-12%	4%	4%
CNc1cc(OC)c(C(=O)N[C@H]2CCN(Cc3ccccc3)[C@H]2C)cc1Cl	-5%	.	.	.	.	.
COc1cc(C(=O)NS(=O)(=O)c2ccccc2C)ccc1Cc1cn(C)c2ccc(NC(=O)OC3CCCC3)cc12	-4%	-24%	?	7.1µM*	2%	-23%
COC(=O)c1ccc(-c2nc3cc(Cl)c(N)cc3s2)cc1	14%	-7%	-13%	0%	0%	2.5µM*
COc1ccc(Cl)cc1NC(=O)CN(C)CC(=O)Nc1ccccc1-c1ccccc1	?	-11%	-19%	-9%	3%	?
CCOc1cccc(C2C=C(c3ccc4c(c3)OCO4)NC(c3ccc(Br)cc3)N2)c1O (stereo unspecified)	.	.	.	.	3%	.
